The record followed here is PubChem BioAssay AID588727 (Southern Research Specialized Biocontainment Screening …, 2011).

Usually inhibition stands for the percentage by which the read-out fell short of the control.

The whole screen tested about 350,000 compounds, of which about 450 (0.13%) were called active. The rule behind the calls is not given here. A selection follows. Results with a measured potency or affinity are listed apart. Where a SMILES comes first, the peptide text is derived from it. [ ]: non-standard residue; d: D form.

The experiment can be described thus: inhibitors of VEEV TC-83 cytopathic effect, confirmation, Vero cells (AID 588727). To be noted: VEEV TC-83 cytopathic effect inhibition, at 20 µM. (In general: Protection from cytopathic effect is a common read-out in antiviral testing.)
Where [1] appears, read: stronger effect = higher value unless noted.
[2] abbreviates: measured here: 10K pilot screen inhibition, stronger effect = higher value.

In the case of `CCc1nnc(NC(=O)C2CC(=O)N(Cc3ccco3)C2)s1` (centres undefined), the inhibition under setting [1] was 2.16% (inactive). Still for that read-out and setting: then `Cc1cc(C)c[n+](CC(=O)c2ccc(C)c([N+](=O)[O-])c2)c1`, with 0.1% (inactive); and `Cc1cccc[n+]1CC(=O)c1ccc([N+](=O)[O-])cc1`, with “inactive”. Same read-out and setting: then `S=C(N/N=C/c1ccc2ncccc2c1)Nc1ccccc1`, with 9.82% (inactive); and `O=C(Nc1ccc2c(c1)CCCN2C(=O)c1cccs1)c1ccccc1`, with 6.53% (inactive); and `COc1ccccc1C(=O)Nc1ccc2c(c1)CCCN2C(=O)c1cccs1`, with 4.26% (inactive). Same read-out and setting: then `CCn1nnnc1SCC(=O)N1CCOCC1`, with 0.74% (inactive); and `COc1ccc(N2CC(C(=O)N/N=C/c3cc([N+](=O)[O-])ccc3O)CC2=O)cc1` (centres undefined), with 2.03% (inactive). For `CCC(C)[C@@H]1NC(=O)N(CCCN2CCCC2=O)C1=O` (some centres undefined), under setting [1], the inhibition is 2.56% (inactive). The same measure, in the same setting: the value for `CC[C@H](C)[C@@H]1NC(=O)[C@H]([C@@H](C)CC)NC(=O)[C@@H](CC(C)C)NC(=O)[C@H](Cc2ccccc2)NC(=O)[C@H](Cc2ccccc2)NC(=O)[C@@H]2CCCN2C(=O)[C@@H]2CCCN2C(=O)[C@H](C(C)C)NC(=O)[C@H](CC(C)C)NC1=O` (cyclo(FF[dL]IILVPP)) was “inactive”; that for `Cc1ccccc1NC(=O)NCCN1CC1` was “inactive”.

Regarding `Cc1ccccc1NC(=O)NCCCN1CCN(C)CC1`, the inhibition under setting [1] was 0.45% (inactive).

As for `CC(NC(=O)c1cccc(S(=O)(=O)N(C)c2ccccc2)c1)c1cccnc1` (centres undefined), under setting [1], the inhibition is 1.03% (inactive). Still for that read-out and setting: the value for `C[N+]1(CCCCSc2ccc(O)cc2)CCCCC1` was “inactive”.

In the case of `Cc1ccc(NC(=O)CSc2ccc(-c3ccccn3)nn2)cc1`, the inhibition under setting [1] was 0.64% (inactive). `CC(C)(C)NC(=O)CSc1nc2ccccc2n1-c1ccccc1`: the inhibition under setting [1] is 7.16% (inactive). On the same count and under the same terms, the value for `CC(C)NC(=O)CSc1nc2ccccc2n1-c1ccccc1` was 3.21% (inactive). The same measure, in the same setting: then `Cc1ccc(-n2c(SCC(=O)Nc3cccc(S(N)(=O)=O)c3)nc3ccccc32)cc1`, with 2.21% (inactive); and `Cn1nnnc1SCC(=O)Nc1ncc(Cl)cc1Cl`, with 2.56% (inactive). The same measure, in the same setting: then `O=C(CSc1nnc2ccccn12)Nc1ncc(Cl)cc1Cl`, with 3.72% (inactive). For the molecule `Cc1nnc(SCC(=O)Nc2ncc(Cl)cc2Cl)n1Cc1ccccc1`, the inhibition under setting [1] is 1.6% (inactive).

As to `CC(C)c1ccc(-c2cc(C(=O)N3N=C(C(F)F)CC3(O)C(F)F)c3ccccc3n2)cc1` (centres undefined), the inhibition entry under setting [1] was “inactive”.

As to `O=C1CCC(C(=O)N2CCCCO2)CN1CCc1ccccc1` (centres undefined), under setting [1], the inhibition is 2.16% (inactive). The same measure, in the same setting: then `COc1ccc(C2CN=NC2C(=O)c2ccccc2)cc1` (centres undefined), with 0.98% (inactive); and `Cc1ccc(/C=N/n2c(-c3cccnc3)n[nH]c2=S)o1`, with 0.4% (inactive); and `CC(=O)Nc1ccc(S(=O)(=O)NC2=NCN(c3cccc([N+](=O)[O-])c3)CN2)cc1`, with 0.07% (inactive). Consider `Cc1nn(-c2ccccc2)c2c1C1(C(=O)Nc3ccccc31)N1C(=N2)Sc2ccccc21` (centres undefined), for which the inhibition under setting [1] is 1.86% (inactive).

With `CCCCCc1ccc(-c2nnc(N)s2)cc1`, the inhibition under setting [1] is 2.86% (inactive). The same measure, in the same setting: then `CC1=Nc2cc(C(=O)O)ccc2Sc2c(C)ccc(C)c21`, with 0.43% (inactive). The same measure, in the same setting: the value for `CC1=Nc2cc(C(=O)N3CCCC3)ccc2Sc2ccc(C)cc21` was 1.14% (inactive). As for `CCOc1ccc(CCNC(=O)CCS(=O)(=O)c2ccc(OC)cc2)cc1OCC`, the inhibition under setting [1] was 0.09% (inactive). Same read-out and setting: the value for `O=C(Cn1ncc2c([nH]c3ccccc32)c1=O)NCCc1ccc(Cl)cc1` was 1.06% (inactive). As to `CCN(CC)c1ccc(-n2cc3c(=O)n(C)c(=O)n(C)c3c2)cc1`, the inhibition under setting [1] was 5.43% (inactive).

For the molecule `Cc1ccc(C)c(NC(=O)c2ccc3ccccc3n2)c1`, under setting [1], the inhibition is 4.34% (inactive). Same read-out and setting: then `CNC(=O)Nc1ccc(C(=O)N/N=C\C23CC[C@@H](O)CC2(O)CC[C@@H]2[C@@H]3CCC3(C)C(C4=CC(=O)OC4)CCC23O)cc1` (some centres undefined), with 3.29% (inactive); and `CC(=O)OCC(=O)C1(O)CCC2C3CC(C)C4=CC(=O)CCC4(C)C3C(O)CC21C` (centres undefined), with 2.53% (inactive). Consider `C[C@@H]1O[C@@H](O[C@@H]2C=C3CCC4C(CC[C@]5(C)[C@@H](c6ccc(=O)oc6)CC[C@]45O)[C@@]3(C)CC2)[C@H](O)[C@H](O)[C@H]1O` (some centres undefined), for which the inhibition under setting [1] is 23.8% (inactive). Take `CCCOC1(NC(=O)c2ccccc2)C(C)=CC(=O)C=C1C`: under setting [1], the inhibition result is “inactive”. Consider `CC1CC(C)CN(S(=O)(=O)c2ccc(C(=O)N3CCN(c4ccccc4)CC3)cc2)C1` (centres undefined), for which the inhibition under setting [1] is 1.42% (inactive). Still for that read-out and setting: the value for `CCOc1ccc(NS(=O)(=O)c2ccc(C(=O)N(C)CC(=O)Nc3ccc(OC)cc3)cc2)cc1` was 4.36% (inactive). Same read-out and setting: then `Cc1ccc(-n2c(SCC(=O)O)nc3sc4c(c3c2=O)CC(C)(C)SC4)cc1`, with 0.39% (inactive). Still for that read-out and setting: the value for `CCN1C(=O)/C(=C/c2cn(-c3ccccc3)nc2-c2cccnc2)SC1=S` was 0.65% (inactive); that for `O=C(CCCc1cccs1)Nc1nc2c(s1)CCCC2` was 5.78% (inactive).

As to `O=C(COc1ccccc1)Nc1nc2c(s1)CCCC2`, the inhibition under setting [1] is 3.03% (inactive). Same read-out and setting: then `CC1CCc2nc(NC(=O)Cc3cccs3)sc2C1` (centres undefined), with 4.77% (inactive).

Consider `COc1ccc(OCC(=O)Nc2nc3c(s2)CCCC3)cc1`, for which, under setting [1], the inhibition is 5.92% (inactive). On the same count and under the same terms, then `CCOC1CCCC(n2cnc3c(=S)nc[nH]c32)O1` (centres undefined), with 2.72% (inactive); and `CCCC(=O)Nc1ccc(NC(=O)c2cccc(OC)c2)cn1`, with 0.41% (inactive). The same measure, in the same setting: then `COc1ccccc1CCC(=O)OCC(=O)NC1CC1`, with 2.29% (inactive). The same measure, in the same setting: then `CC1=NOC2(C1)N(C)c1ccccc1C2(C)C` (centres undefined), with 0.08% (inactive); and `CCN(CC)S(=O)(=O)c1ccc(C2=NOC3(C2)N(C)c2ccccc2C3(C)C)cc1` (centres undefined), with 8.77% (inactive); and `CCn1c(SCC(=O)OC)nnc1-c1ccncc1`, with 0.14% (inactive).

For the molecule `COc1cccc(CC(=O)OCC(=O)NC(C)c2ccc(F)cc2)c1` (centres undefined), the inhibition under setting [1] is 4.67% (inactive). As to `Cc1cc(-c2nnc(SCCC(=O)Nc3ccccc3)o2)no1`, under setting [1], the inhibition was 0.79% (inactive). On the same count and under the same terms, then `O=C(CSc1nnnn1C1CC1)Nc1ccc(S(=O)(=O)N2CCOCC2)cc1`, with 1.19% (inactive); and `CN(C)c1ccc(/C=C/c2c([N+](=O)[O-])c(=O)n(C)c(=O)n2C)cc1`, with 0.74% (inactive); and `COc1ccc(/C=C/c2c([N+](=O)[O-])c(=O)n(C)c(=O)n2C)cc1`, with 0.41% (inactive).

Consider `Cc1ccc(S(=O)(=O)Nc2cccc(C(=O)N3CCOCC3)c2)cc1`, for which the inhibition entry under setting [1] is “inactive”. `Cc1cc(C)cc(NC(=O)CSc2nc3ccccc3nc2N2CCCC2)c1`: the inhibition is, setting by setting: (stronger effect = higher value) 4.9% (inactive); under setting [2], 0.985%. On the same counts, the results for `Cc1cc(C)cc(NC(=O)CSc2nc3ccccc3nc2N2CCCCC2)c1` are 3.44% (inactive) and 1.42%. For the molecule `CCc1ccc(C(C(=O)NC2CCCC2)N(C(=O)c2csnn2)C2CC2)cc1` (centres undefined), the inhibition under setting [1] is 0.43% (inactive). Same read-out and setting: the value for `CCN(CC)S(=O)(=O)c1ccc(OC)c(NS(=O)(=O)c2ccc(F)cc2)c1` was “inactive”.
